# Pf growth 96h: P. falciparum growth inhibition at 96 hour, primary screen for plastid delayed-death inhibitors. P. falciparum luciferase reporter growth, 96 h. Potency, µM (top dose mostly 28.7 µM), usual class: inhibitors. actives 6.9% (n = 320,000)
#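 Delayed-death screen, second-generation endpoint: infected erythrocytes, 2% hematocrit, 0.05% parasitemia final; 96 hours at 37 C, 5% CO2; luciferase detection reagent; luminescence decrease equals reduced growth.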
# NS1 inh: inhibitors of influenza NS1 protein function | Potency, µM (doses to about 46.1 µM) | actives 0.4% (n = 270,000) | AID 2326; calls by dose curve; also: actives are rising curves; nearly all actives have a fitted effect of over 50% in size
#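 Recovery from NS1-induced slow growth read by OD600 in budding yeast switched to galactose assay medium (pH 6.0, -URA) at 1:100 dilution. Compound 23 nl per well; the matching strain lacking NS1 serves as control.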
# SARS PLpro yeast: inhibitors of SARS-CoV papain-like protease in yeast; S. cerevisiae expressing SARS-CoV PLpro, growth rescue; Potency, µM (doses to about 32.9 µM), most hits filed as activators; actives 0.19% (n = 330,000); AID 485353; calls by dose curve; also: nearly all actives have a fitted effect of over 55% in size
# HCV inh: HCV inhibition; actives 3.4% (n = 340,000); Huh7.5.1 HCVcc-Cre infection, luciferase reporter, 44 h; AID 651820; Potency, µM (top dose mostly 41.8 µM), actives largely listed as inhibitors
#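 Luciferase read-out (15 sec integration) after a 15 min room-temperature substrate step quantifies HCVcc-Cre infection. Cells, 1,000 per well, had compound added 4 h post-plating, then virus at ~0.5 moi, and were cultured 44 h.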
# AMA1 RON2 block: AMA1-RON2 (P. falciparum) interaction inhibition. AlphaScreen AMA1-biotinylated RON2 peptide binding. Potency, µM (series often up to 58.2 µM), most hits filed as inhibitors. actives 0.2% (n = 360,000). AID 720542; also: nearly all actives have a fitted effect of over 45% in size
#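 AMA1 (3D7) with his tag at 25 nM final met compounds first, then biotinylated RON2 peptide at 25 nM; detection used donor plus acceptor beads, 10 µg/mL apiece, read by AlphaScreen after 30 min at room temperature.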
# Pf growth 48h: P. falciparum growth inhibition at 48 hours (one generation) | Potency, µM (highest dose often 28.7 µM), usual class: inhibitors | P. falciparum luciferase growth in erythrocytes, 48 h | actives 5.9% (n = 310,000)
#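 Read-out is firefly luciferase luminescence from an integrated reporter in P. falciparum, so falling signal marks reduced parasite growth. Infected erythrocytes were at 2% hematocrit and 0.1% parasitemia (final) in Albumax-supplemented RPMI 1640.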
# NS1 inh valid: validation of influenza NS1 protein function inhibitors; shares compounds with NS1 inh; influenza NS1 function cell assay, 15-point titration; activity change, negative = inhibition, % at 32.9 µM; 1,400 tested, under 10 active; AID 492980; calls by dose curve
# A number is an active result; 0 = inactive; ? = inconclusive; - = no result shown; [ ] = remark or other dose. Hits are enriched below; roughly 12% of the tested compounds scored in any of these assays. Unless noted, calls follow the shape of the dose curve; as a rule, active = well fitted curve in the direction sought with a large enough effect; inconclusive = small, poorly fitted or top-dose-only effect, or another doubt; inactive = no such curve, though single readings can be large; an effect the other way counts as inactive or inconclusive.
SMILES,Pf growth 96h,NS1 inh,SARS PLpro yeast,HCV inh,AMA1 RON2 block,Pf growth 48h,NS1 inh valid
Cc1cccc(C)c1NC(=O)C(C1CC1)n1c(-c2ccc(C(F)(F)F)cc2)nc2ccccc21 (stereo unspecified),-,-,-,-,0,-,-
O=C(/C=C/c1ccco1)NC(=S)Nc1cccc([N+](=O)[O-])c1,0,22µM,0,?,0,0,0
CCOc1ccc(NC(=O)CCc2nnc3ccc(N4CCC5(CC4)OCCO5)nn23)cc1,0,0,0,0,0,0,-
O=C(Nc1ccc(Cl)cc1F)C1CCCN(C2=NS(=O)(=O)c3ccccc32)C1 (stereo unspecified),?,-,0,0,0,0,-
CC(C)(CN1CCCC1)NS(=O)(=O)c1ccc(Cl)cc1,0,?,0,0,0,0,0
CCN1C(=O)[C@H]2[C@@H](c3ccc(OC)cc3)N[C@]3(CCCN(Cc4ccc(F)cc4)C3=O)[C@H]2C1=O,-,-,-,-,0,-,-
CN(Cc1ccccc1)C(=O)c1ccc2sc([C@H]3C[C@H](O)[C@@H](CO)O3)nc2c1,-,-,-,-,0,-,-
O=C(Nc1ccc(O)cc1)C1CC=CCC1 (stereo unspecified),0,13µM,0,0,0,?,0
O=c1c(O)c(-c2ccccc2)oc2ccccc12,-,-,-,0,0,-,-
COc1ccc(CNC(=O)c2c(C)cc(=O)oc2C)cc1,0,-,0,0,0,0,-
CCOC(=O)C1=C(C)N=C2SC(C)C(=O)N2C1c1ccc(C(=O)OC)cc1 (stereo unspecified),3.7µM,7.9µM,0,0,0,0,0
CC(C)(C)NCC(O)COc1nsnc1N1CCOCC1 (stereo unspecified),-,0,-,-,-,-,-
O=C(O)c1cccc(Cn2c(Cl)c(/C=N/NC(=O)c3ccccc3O)sc2=O)c1,0,0,0,0,0,0,-
Cc1nc2c(ccc3nc(NC(=O)c4ccc5c(c4)OCCO5)sc32)s1,?,?,0,?,0,0,0
O=C(COc1ccc(F)cc1Cl)Nc1cc(S(=O)(=O)N2CCOCC2)ccc1N1CCCCC1,2.1µM,3.5µM,0,?,0,4.1µM,0
COc1ccc(CCNC(=O)C2CCN(C(=O)c3ccc(Br)cc3)CC2)cc1,?,0,0,0,0,?,-
COc1cc(/C=C\C(=O)NCc2ccc3c(c2)cc(C)n3C)cc(OC)c1OC,7.4µM,?,0,0[8.37 µM],0,12µM,0
CCOC(=O)CSc1nc2ccc(N3CCOCC3)cc2c(=O)n1Cc1ccc2c(c1)OCO2,-,?,0,4µM,-,12µM,0
O=C(Cn1cnc2scc(-c3ccc(Cl)cc3)c2c1=O)N1CCOCC1,0,?,0,0,0,0,0
COC(=O)C[C@H]1CC[C@H](NC(=O)c2cccc(F)c2)[C@@H](CO)O1,-,-,-,-,0,-,-
CCCS(=O)(=O)c1cscc1NC(=O)c1c(-c2c(F)cccc2Cl)noc1C,?,0,0,0,0,?,-
COc1ccc(CNC(=O)C(=O)NCCC2CCCCN2S(=O)(=O)c2cccs2)cc1 (stereo unspecified),?,-,0,?,0,?,-
O=C(c1ccccc1)[C@H]1[C@H](c2ccccc2[N+](=O)[O-])N1C1CCCCC1 (stereo partly specified),-,0,-,-,-,-,-
O=C1C2CCCN2C(c2cccnc2)N1c1cccc(Cl)c1 (stereo unspecified),0,3.5µM,0,0,0,-,0
Nc1ccccc1OCCOCCOc1ccccc1N,?,5µM,0,?,0,0,0
SMILES,Pf growth 96h,NS1 inh,SARS PLpro yeast,HCV inh,AMA1 RON2 block,Pf growth 48h,NS1 inh valid
c1cc(N2CCCC2)ccc1C(c1nnnn1C1CCCCC1)N1CCOCC1 (stereo unspecified),0,11µM,0,?,0,0,0
Cc1ccc(C)c(Oc2cc(NN3CCCCC3)c([N+](=O)[O-])cc2[N+](=O)[O-])c1,0,0,0,0,0,0,-
CCOC(=O)c1ccc(S(=O)(=O)NCC(c2ccc(N(C)C)cc2)c2c[nH]c3ccccc23)cc1 (stereo unspecified),0,8.9µM,0,0,14µM,0,?
O=C(O)CCCn1cc(NC(=O)COc2ccccc2)cn1,0,0,0,0,0,0,-
Cc1ccc(-n2c(O)c(/C=N/Nc3ccc(S(=O)(=O)N4CCOCC4)cc3[N+](=O)[O-])c3ccccc3c2=O)c(C)c1,2.9µM,2.5µM,0,11µM,0,10µM,0
c1ccc(-c2nc3ccccc3[nH]2)nc1,0,4.5µM,0,0,0,0,?
Cc1cccc(C(C)C)c1NC(=O)CN1C(=O)NC2(CCc3ccccc32)C1=O (stereo unspecified),?,-,0,0,0,0,-
CCN(CC)C(=O)CSc1nc(O)c(Cc2ccc(OC)cc2)c(=O)[nH]1,0,0,0,0,0,0,-
CNC(=O)c1cccn(Cc2cccc(C(F)(F)F)c2)c1=O,0,0,0,0,0,0,-
O=C(Nc1ccccc1F)Nc1cc(S(=O)(=O)N2CCOCC2)ccc1N1CCCC1,0,-,0,0,0,0,-
O=C(CSCc1ccc(Br)cc1)NC1CC1,0,0,0,0,0,?,-
Cc1ccc2c(c1)C1(OCCCO1)C(=O)N2,0,0,0,0,0,0,-
N#Cc1ccc(C23CC4(C2)[C@H](CN(CC2CCCCC2)[C@@H]4c2ccccc2)C3c2ccc(Cl)nc2)cc1 (stereo partly specified),?,0,0,0,0,?,-
O=C(Nc1ccc(Cl)c(Cl)c1)Nc1cc(S(=O)(=O)N2CCOCC2)ccc1N1CCCC1,0,11µM,?,?,0[11.6 µM],0,0
Cc1[nH]c2ccccc2c1N=Nc1ccccc1C(=O)O,10µM,4.5µM,0,0,0,?,0
COc1ccc(C)cc1NC(=O)C(Sc1nnnn1C)c1ccccc1 (stereo unspecified),0,0,0,0,0,0,-
Cc1ccc(NC(=S)NC2CCSc3ccccc32)cc1 (stereo unspecified),?,1.4µM,0,?,0,?,0
Cc1cc(NC(=O)CCC(=O)N(CC(=O)NC2CCCC2)c2cccc(F)c2)no1,?,?,0,0,0,0,0
COC(=O)C1=C(C)N2C(=O)CSC2=NC1c1ccc2c(c1)OCO2 (stereo unspecified),-,13µM,0,0,0,?,0
Cc1ccc(-n2c(Cn3c(C)nc4ccccc43)n[nH]c2=S)cc1,?,?,0,0,0,0,0
COc1ccccc1C(=O)N(Cc1sccc1C)C1CCS(=O)(=O)C1 (stereo unspecified),2.1µM,3.2µM,0,0,0,0,0
O=C(O)c1cccc(Cn2c(Cl)c(/C=N/NC(=O)c3ccccc3Cl)sc2=O)c1,0,0.79µM,0,0,0,0,0

# Bioassay records deposited in PubChem BioAssay by National Center for Advancing Translational Sciences (NCATS).
